Source: PubChem BioAssay AID1508600 (Functional Genomics Laboratory (NCATS/FGL), 2020)
Screen size: about 53,000 sequences; about 3,700 (7%) were called active.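 How the source made its calls: active means gene knockdowns whose robust z-score for IL-1 alpha signal is at least 2 or at most -2, so actives lie on both sides; inactive means the rest.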 Only a selection was taken, and actives are over-represented in it overall.

test: Components of the Cytosolic LPS Sensing Pathway: Gene Identification via Genome-wide siRNA Screen; conditions: RAW264.7 macrophages, IL-1a HTRF, actives lie on both sides, screened at 100 nM (by protocol), cells primed 5 h with Pam3CSK4 first;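 further: robust z of the log signal after scaling to non-targeting control siRNA wells of the plate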
Summary of the method: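 Mouse macrophage line RAW264.7 is transfected with siRNA (100 nM final), grown 48h, primed with TLR ligand Pam3CSK4 5 h and given intracellular LipidA 24 h. IL-1a in supernatant is read by HTRF and viability by luminescence.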

With GCAUAUGAUUGUCAUGAGUTT against Olfr319 as the sequence, how does the z-score read?
Its z-score is -1.47 (inactive).

Which z-score does the source give for GCUAUAUUGUUAGCACACATT against Hmgn2 here?
The z-score was 0.326 (inactive).

For CCUGCUAAUGUUUGUAAGUTT against Sowahc, which z-score is on record?
The z-score was 1.37 (inactive).

With GCAACAUUGGAUGUACUCATT against Hdac10 as the sequence, how does the z-score read?
Its z-score is -2.63 (active).

With GGCAGGAAAUUCAUUUUAATT against Zfy2 as the sequence, how does the z-score read?
The z-score was -1.43 (inactive).

With GGUGGCAGACUGUGUUUAUTT against B3gnt8 as the sequence, how does the z-score read?
Its z-score is -2.08 (active).

For CCCAUAUCCUAGCUCUCUUTT against Olfr1230, which z-score is on record?
Its z-score is -1.49 (inactive).

With GGAAUAGAAGCACUGUGUGTT against Brs3 as the sequence, how does the z-score read?
Its z-score is -1.35 (inactive).

With GGAACUAUCACGUGUUCUATT against Myo7a as the sequence, how does the z-score read?
Its z-score is 0.837 (inactive).

For GGCGUGCGAUAACACGCAATT against Med18, which z-score is on record?
Its z-score is 1.05 (inactive).

Which z-score does the source give for GGACGACAGGAACUGGCAATT against Fbxo9 here?
Its z-score is 0.615 (inactive).

Which z-score does the source give for GGAAACUUGUUGAAGAGAUTT against Ptprz1 here?
The z-score was 2.37 (active).

Which z-score does the source give for GCUUCGUGGCUUUUUAUGATT against Dlgap3 here?
The z-score was -0.788 (inactive).

With GGUCCAAGUAAUGAACUCATT against Olfr155 as the sequence, how does the z-score read?
Its z-score is -1.19 (inactive).

For GCCAGCUUUUAGUAUCAACTT against Sun1, which z-score is on record?
Its z-score is 2.4 (active).

With GGUUGACCCACUGAAAAUUTT against Marveld1 as the sequence, how does the z-score read?
Its z-score is -0.112 (inactive).

For GGAUUUCCUUUUAAGACUUTT against Rab3il1, which z-score is on record?
Its z-score is -0.71 (inactive).

Which z-score does the source give for GCGUGGUGUAUUUGAAUCATT against Ch25h here?
The z-score was 2.31 (active).

With GCCUGUCAUGGUUAUGACCTT against Shbg as the sequence, how does the z-score read?
Its z-score is -0.803 (inactive).

Which z-score does the source give for CCAGAUUCCUCUUGGCCGATT against Spryd7 here?
The z-score was 0.36 (inactive).

For GCUUUAUGAGUUCACGGAGTT against Prkab2, which z-score is on record?
The z-score was 1.02 (inactive).

For GGAGAUCACAGCAAUCCGATT against Ccna1, which z-score is on record?
The z-score was -1.01 (inactive).

For GGAAAUCAGAAGAAGAACATT against Hars, which z-score is on record?
Its z-score is 2.67 (active).

For GGCCAUUUACUUGAAGAACTT against Lpin3, which z-score is on record?
The z-score was -0.0508 (inactive).

For GGAUGAACCAAACCAAUAATT against Mgat4d, which z-score is on record?
The z-score was 2.24 (active).

Which z-score does the source give for GGCACUGUUCUCAUCUGUGTT against Olfr736 here?
Its z-score is -2.41 (active).

With GGAAAGAGGAAUCAAGAAATT against Slc23a2 as the sequence, how does the z-score read?
The z-score was -1 (inactive).

With GCUCGGUAGGUAUUUUCUGTT against Tmem164 as the sequence, how does the z-score read?
Its z-score is -0.13 (inactive).

Which z-score does the source give for GGAGAAUAAGCAAAUCCUUTT against Cfap20dc here?
The z-score was -0.937 (inactive).

Which z-score does the source give for GCUGAACCUGCAGCACAUCTT against Mettl7a2 here?
The z-score was -0.0665 (inactive).

With GGCAAAACAAAGAAUGAAATT against Prss40 as the sequence, how does the z-score read?
The z-score was -0.38 (inactive).

For GGCCAGAAGAUCUUCACCATT against Furin, which z-score is on record?
The z-score was 0.449 (inactive).

For GGCAUUGAUCACUGACAGCTT against 9530077C05Rik, which z-score is on record?
Its z-score is 0.827 (inactive).

Which z-score does the source give for GGCAGAUCUUCUUUGGAAATT against Ugt2b38 here?
The z-score was 0.757 (inactive).

For CCUCUACAAUGUAACCAACTT against Kir3dl2, which z-score is on record?
The z-score was -0.183 (inactive).

For GGACCAGCUGAUCUCAGUATT against Olfr418, which z-score is on record?
The z-score was -1.94 (inactive).

With “CCAAGGACUCUCAUCUGUUTT against Zfp474” as the sequence, how does the z-score read?
The z-score was -0.712 (inactive).

For GGUUCUGCUGGACAACUUUTT against Cyp46a1, which z-score is on record?
The z-score was -0.377 (inactive).

With GGGAGAGUGUUUGUUCAUUTT against Dusp1 as the sequence, how does the z-score read?
The z-score was -0.082 (inactive).

For CCAGGAAGUUACAAUUCAATT against Ccpg1, which z-score is on record?
The z-score was 0.181 (inactive).

Which z-score does the source give for GGCCAAUAAAGAAACAAACTT against Cst9 here?
Its z-score is 1.08 (inactive).

With GGAGGAUGGCUUUACCGCATT against Mib2 as the sequence, how does the z-score read?
Its z-score is -1.64 (inactive).

Which z-score does the source give for GGAUUAGACUGUCUUCAGCTT against Rnf144a here?
The z-score was -0.496 (inactive).

Which z-score does the source give for CCUACUCGUGUCGUGAUAATT against Rxrb here?
Its z-score is -0.841 (inactive).

Which z-score does the source give for GGUAAUGAAUAGGAAACUCTT against Ostm1 here?
Its z-score is -0.773 (inactive).

Which z-score does the source give for GGAAAAAGAUAGAACCAGATT against Larp1b here?
The z-score was -0.177 (inactive).

With GGUUUUUGUGGCUGAUCUUTT against Zfp711 as the sequence, how does the z-score read?
The z-score was -0.545 (inactive).

For GGAAGCGGGAGAUAGAGGATT against Xpo6, which z-score is on record?
The z-score was -0.108 (inactive).

For GGAUCGAAUCUUUACCUAUTT against Col9a1, which z-score is on record?
The z-score was 0.932 (inactive).

For GGUUUCGUUGUUCUUGUUGTT against Ttc33, which z-score is on record?
Its z-score is 0.55 (inactive).

Which z-score does the source give for CGUGCCAAUUGAAAAAAACTT against Prkn here?
Its z-score is 1.23 (inactive).

With GCGACACCACUGAUGACGATT against Gga2 as the sequence, how does the z-score read?
Its z-score is -0.473 (inactive).

With GCAAGACCCAAGAGUUACATT against Soat2 as the sequence, how does the z-score read?
Its z-score is -2.07 (active).

Which z-score does the source give for GGAGAUGUACCACAAUGCCTT against Prss29 here?
The z-score was -0.128 (inactive).

For CCUAAAUUUCCAACAGUCCTT against Tmem81, which z-score is on record?
Its z-score is 2.05 (active).

Which z-score does the source give for CCACCUUGUUGAGUGGCACTT against Smarcd3 here?
Its z-score is -0.177 (inactive).

Which z-score does the source give for GCGUCAAAAUUAUCCGAAATT against Trnau1ap here?
Its z-score is 0.124 (inactive).

For GGAAAAGGUCAUUAUCAUUTT against Hsf3, which z-score is on record?
Its z-score is -2.11 (active).

With GGAGCUUCAAGGUCUGUCGTT against Tmc6 as the sequence, how does the z-score read?
Its z-score is -2.65 (active).

Which z-score does the source give for GGGCAAGUACAAGCGUAACTT against Jph4 here?
The z-score was -1.5 (inactive).

With GUUGCCAGAUUUGGAUAUUTT against Abcg5 as the sequence, how does the z-score read?
Its z-score is 0.664 (inactive).

Which z-score does the source give for CCUUGGACUUGAGUUCCAATT against Ssu2 here?
Its z-score is 1.58 (inactive).

With GGACAACAUUAUAGGAAAGTT against Neu3 as the sequence, how does the z-score read?
Its z-score is 2.36 (active).

Which z-score does the source give for CCAAUGGCGAGACAACUACTT against Aldoa here?
Its z-score is 0.182 (inactive).

With GGAGGUGUUCAUUGAAGUCTT against Nudcd2 as the sequence, how does the z-score read?
The z-score was -0.356 (inactive).

Which z-score does the source give for GGGAUUUUGUACAUUUUUGTT against Egln3 here?
The z-score was 1.51 (inactive).

For “CCUACGUGAACAUGACGGUTT against Agfg1”, which z-score is on record?
The z-score was 0.096 (inactive).

With GCUCUGAUCAUUUGACUUGTT against Ovca2 as the sequence, how does the z-score read?
Its z-score is 0.128 (inactive).

For GCAAAGUACCCACCUUUGUTT against Pitpna, which z-score is on record?
The z-score was 2.06 (active).
